PLK1 PBD block = PLK1 (human) polo-box domain binding inhibition | AID 720504 | Potency, µM, for inactives: max response, negative = inhibition, hits mostly inhibitors | Plk1 PBD binding of FITC phosphopeptide, fluorescence polarization | P53350 | hit rate 2.8% among 360,000; note: series mostly up to about 57 µM; nearly all actives have a fitted effect of over 65% in size
TDP1 cell CPT = growth inhibition of DT40 Tdp1-/-;hTDP1 cells with camptothecin (screen for TDP1 inhibitors); AID 686979; Potency, µM (highest dose often 46.2 µM), without a hit: at the top dose activity change, negative = growth inhibition, actives largely listed as inhibitors; hit rate 12% among 420,000; chicken DT40 Tdp1-/-;hTDP1 cells + 20 nM CPT, ATP luminescence, 48 h; note: nearly all actives have a fitted effect of over 55% in size
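Cell growth measured by CellTiter-Glo luminescence after a minimum 48 h, 37 C compound exposure with 20 nM CPT in Tdp1-knockout DT40 cells stably expressing hTDP1, seeded 400/well; qHTS titration format.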
KAT2A inh = blocks human GCN5L2 histone acetyltransferase; hit rate 0.21% among 390,000; AID 504327; GCN5L2 HAT assay, ThioGlo1 CoA-SH fluorescence; Q92830; Potency, µM (doses to about 58.9 µM), inactives show at the top dose activity change, negative = inhibition, actives largely listed as inhibitors
Target sequence (Q92830 whole entry, looked up): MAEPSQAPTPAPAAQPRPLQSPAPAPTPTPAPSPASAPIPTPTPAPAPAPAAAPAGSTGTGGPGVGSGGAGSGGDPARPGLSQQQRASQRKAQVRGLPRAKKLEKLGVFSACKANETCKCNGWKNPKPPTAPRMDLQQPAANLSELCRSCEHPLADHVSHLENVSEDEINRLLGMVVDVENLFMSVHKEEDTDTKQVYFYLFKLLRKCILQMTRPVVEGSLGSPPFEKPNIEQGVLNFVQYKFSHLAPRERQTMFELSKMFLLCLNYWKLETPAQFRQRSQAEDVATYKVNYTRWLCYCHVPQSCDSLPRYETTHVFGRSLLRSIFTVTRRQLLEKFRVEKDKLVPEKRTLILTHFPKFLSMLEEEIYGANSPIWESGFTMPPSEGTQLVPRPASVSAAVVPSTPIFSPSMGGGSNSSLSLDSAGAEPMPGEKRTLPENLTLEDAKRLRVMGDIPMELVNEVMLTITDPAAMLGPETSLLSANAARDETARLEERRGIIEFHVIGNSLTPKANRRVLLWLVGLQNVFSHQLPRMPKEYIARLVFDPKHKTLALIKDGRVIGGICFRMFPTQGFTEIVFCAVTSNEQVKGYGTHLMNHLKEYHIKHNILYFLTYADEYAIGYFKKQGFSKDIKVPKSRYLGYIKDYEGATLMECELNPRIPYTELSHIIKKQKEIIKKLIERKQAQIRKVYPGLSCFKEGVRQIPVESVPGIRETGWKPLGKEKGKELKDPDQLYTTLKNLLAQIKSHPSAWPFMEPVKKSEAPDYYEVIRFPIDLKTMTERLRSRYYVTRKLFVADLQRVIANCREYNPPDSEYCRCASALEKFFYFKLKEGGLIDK
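Titration-based screen in which CoA formation is detected via maleimide probe ThioGlo1 (50uM) turning fluorescent on thiol reaction; substrates H3(1-25) 75uM and acetyl-CoA 70uM, GCN5L2 20nM, 20 min incubation at room temperature.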
DT40 TDP1 no CPT = qHTS for Inhibitors of human tyrosyl-DNA phosphodiesterase 1 (TDP1): qHTS in cells in absence of CPT. DT40 Tdp1-/- hTDP1 cells, no CPT, ATP luminescence, 48 h. Potency, µM (doses to about 46.2 µM), without a hit: top-dose activity change, negative = growth inhibition, actives largely listed as inhibitors. hit rate 15% among 420,000; note: nearly all actives have a fitted effect of over 55% in size
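Chicken DT40 Tdp1-/- cells stably complemented with human TDP1 were seeded at 400 cells/well with DMSO in place of 20 nM camptothecin. After compound pinning, cells grew at least 48 hr at 37 °C; viability read by CellTiter-Glo luminescence.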
VDR inhibitor = blocks the human vitamin D receptor. P11473. VDR-SRC2-3 peptide fluorescence polarization, 2 h. Potency, µM, without a hit: max response, negative = inhibition, most hits filed as inhibitors. hit rate 0.93% among 400,000. AID 504847
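Fluorescence polarization assay of small-molecule disruption of VDR binding to coregulator peptide SRC2-3. Compounds and controls pin-transferred, then read after 2 h incubation at ambient room temperature.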
TDP1 block = inhibitors of human tyrosyl-DNA phosphodiesterase TDP1 | Q9NUW8 | recombinant TDP1, AlphaScreen DNA substrate cleavage | Potency, µM (top dose mostly 130 µM), for the others: at the top dose activity change, negative = inhibition, most hits filed as inhibitors | hit rate 0.28% among 350,000 | AID 485290; note: nearly all actives have a fitted effect of over 40% in size
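Signal: AlphaScreen proximity between streptavidin donor and anti-FITC acceptor beads on intact substrate. Reaction: Tdp1 1 nM, substrate 15 nM final, 5 min RT after 15 min compound preincubation.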
The depositor's hits bear a star; ? = inconclusive; . = no result shown; ! = repeats disagree; [ ] = remark or other dose. Hits are enriched below; roughly 18% of the tested compounds scored in any of these assays. Calls come from the whole dose curve; as a rule, active = well fitted curve in the direction sought with a large enough effect; inconclusive = small, poorly fitted or top-dose-only effect, or another doubt; inactive = no such curve, though single readings can be large; an effect the other way counts as inactive or inconclusive. % is set by controls: 0 for no effect and ±100 for the full control effect; potency is the fitted concentration of half-maximal effect.

SMILES	PLK1 PBD block	TDP1 cell CPT	KAT2A inh	DT40 TDP1 no CPT	VDR inhibitor	TDP1 block
CCCOc1cc(N)ccc1C(=O)OCCN(CC)CC	-12%	0.13µM*!	-20%	?	-2%	2%[56.1 µM]
CN(C(=O)c1ccc(Cl)cc1)c1ccc(OCC(=O)Nc2cc(C(=O)O)ccc2Cl)cc1	-3%	-1%	.	24%	1%	.
O=C(c1ccc(Cl)cc1)[C@@H]1[C@@H]2C(=O)N(c3cccc4ccccc34)C(=O)[C@@H]2C2c3ccccc3C=NN21 (stereo partly specified)	24µM*	?	-7%	9%	-12%	8%
COc1ccc(N2CCN(CCCNC(=O)c3cc(Nc4ccccc4OC)nc4ccccc34)CC2)cc1	.	23µM*	-7%	?	6%	9%
O=C(O)CCN1CCN(S(=O)(=O)c2ccc3ccccc3c2)CC1	-16%	-1%	-5%	13%	-28%	4%
CCC(c1nnnn1-c1c(C)cccc1C)N1CCN(CCN2CCOCC2)CC1 (stereo unspecified)	2%	-8%	.	-16%	.	.
Cc1[nH]c(=O)[nH]c(=O)c1S(=O)(=O)N(CC(C)C)CC(C)C	-2%	-11%	-4%	-12%	8%	-5%
COc1ccc(Nc2ncnc3sc4c(c23)CCCC4)cc1	.	3.3µM*	-23%	0.029µM*	-3%	8%
CS(=O)(=O)c1ccc2sc(NC(=O)c3cc4ccccc4o3)nc2c1	-9%	?	-25%	23µM*	6%	.
COc1ccc(N2CCN(CCCNC(=O)c3cnn(-c4ccc(F)cc4)c3-n3cccc3)CC2)cc1	.	.	8%	.	1%	3%
CCOC(=O)c1nnn(CC(=O)N2N=C(c3cccc4ccccc34)CC2c2ccccc2)c1C(=O)OCC (stereo unspecified)	-5%	?	-9%	21µM*	1%	-3%
COc1ccc(/C=N/c2c(-c3ccc(OC)cc3)nc3n2CCS3)cc1	-2%	?	-9%	16µM*	9%	-2%
CCCC(O)(c1ccc(CC)cc1)C(CN1CCOCC1)c1ccccc1 (stereo unspecified)	5%	16µM*	-8%	18µM*	-5%	.
Cc1ccc(Cl)cc1N1CCN(C(=O)c2ccc3c(Cl)c4c(nc3c2)CCCC4)CC1	.	?	1%	?	-4%	0%
CC(C)CC(=O)Nc1cc([N+](=O)[O-])ccc1Cl	-6%	-19%	-7%	-5%	1%	1%
COc1ccccc1Cc1c(-c2cccc(Cl)c2)nc2ccc(C)cn12	-11%	18µM*	.	15µM*	.	.
O=C(O)c1cccc(-n2cccc2C=C2C(=O)c3ccccc3C2=O)c1	?	-5%	-23%	-27%	9%	.
Cc1ccc(CSCCC(=O)NCc2ccc(F)cc2Cl)cc1	.	0%	-1%	-25%	-8%	0%
CCOC(=O)C1CCCN(C(=O)c2ccc3c(c2)sc2nc(-c4cccc(OC)c4)cn23)C1 (stereo unspecified)	.	18µM*	-6%	15µM*	-3%	4%
CCc1cccc(C)c1NC(=O)c1cnn(-c2ccc(OC)cc2)c1C1CCN(C(=O)OC(C)(C)C)CC1	.	18µM*	14%	18µM*	8%	8%
CCC(CC)NC(=O)c1cc2c(C)nn(Cc3ccccc3Cl)c2s1	-7%	23µM*	-11%	?	31%	7%
Cc1cc(N2CCN(c3ccccc3)CC2)nc(N)n1	-2%	-17%	-4%	-19%	7%	0%
CCC(Sc1nnc2c(n1)[nH]c1ccccc12)C(=O)Nc1nnc(C(C)C)s1 (stereo unspecified)	.	?	-5%	?	6%	0%
Cc1cc(NC(=O)CSc2ncc(C(=O)O)n2-c2ccc(F)cc2)no1	2%	11%	-5%	-4%	11%	?
CC(C)N1CCN(c2ccncc2S(=O)(=O)N2CCN(C)CC2)CC1	-10%	6%	.	-3%	.	.
SMILES	PLK1 PBD block	TDP1 cell CPT	KAT2A inh	DT40 TDP1 no CPT	VDR inhibitor	TDP1 block
CC(=O)CSc1nnc2cc(C)c3cc(C)cc(C)c3n12	.	-22%	1%	-23%	12%	6%
Cc1cccn2c(=O)c3cc(C(=O)NCc4cccnc4)c(=N)n(CC4CCCO4)c3nc12 (stereo unspecified)	3%	9%	-17%	?	4%	.
COc1ccc(S(=O)(=O)Cc2ccc(C(=O)N3CCN(c4ccccc4F)CC3)o2)cc1	-7%	-18%	-5%	?	-26%	1%
Cc1ccn2c(-c3n[nH]c(=S)n3Cc3ccccc3)c(C)nc2c1	-16%	-3%	-1%	?	-5%	3%
COc1ccccc1NC(=O)C(C)Sc1nnc2ccc3ccccc3n12 (stereo unspecified)	.	21µM*	-2%	?	7%	-5%
COc1ccc(-c2cc(C(=O)NCc3cccc(C(F)(F)F)c3)[nH]n2)c(C)c1	-1%	26µM*	.	?	.	.
CCc1nc2c(OCCn3cccc3)cccn2c1N(C)C(=O)c1ccc(OC)cc1	-3%	6%	.	-5%	.	.
Cc1ccc(Nc2c(-c3cccc(Cl)c3)nc3cccc(C)n23)cc1	.	?	-17%	16µM*	-13%	2%[12.3 µM]
O=S(=O)(NCc1cn2ccsc2n1)c1ccc(Oc2ccccc2)cc1	-9%	9.2µM*	-11%	10µM*	-2%	6%
Cc1nn(CC(=O)NCCCN2CCN(Cc3ccccc3)CC2)c(=O)c2cc(-c3ccccc3)nn12	-4%	?	-7%	21µM*	5%	3%
CCNC(=S)Nc1ccc(Cl)cc1Cl	-16%	-7%	0%	-11%	9%	-5%
CCCCCCn1c(=O)n2n(c1=O)[C@@H]1CN(S(=O)(=O)c3ccc(C)cc3)C[C@]1(O)[C@@H](OC(=O)NCc1ccccc1)C2	-5%	?	.	?	.	.
O=c1c2c(-c3ccco3)csc2nc(SCc2cn3cccnc3n2)n1-c1ccccc1	24µM*	?	-9%	?	-12%	-4%

Source: PubChem BioAssay
